This is part of a sample that, as a whole, favours compounds with a hit. Of some 83,000 tested, about 20% had one in any assay.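 Negative percent growth values reflect cell death: -40 means 40% of the cells present at the start died, and -100 means all died.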 Active and inactive are the calls of the source. Rule for the calls: active = growth percent below 10; inactive = the rest.

The assay deals with HL-60(TB) leukemia. The assay is described as follows: NCI-60 one-dose screen, 48 h (100 = growth as untreated, 0 = no growth, -100 = all killed). To be noted: 10 µM unless noted.
As for `Cc1cc(Cl)ccc1Nc1nc(C(F)(F)F)ccc1C(=O)N/N=C/c1ccc(Cl)cc1`, the growth was -33.8% (active).
For `Cc1ccc(-c2nc(N3CCCNCC3)c3oc(-c4ccccc4)nc3n2)cc1`, the growth was -69.7% (active).
The figure for `COc1ccc(S(=O)(=O)NCCCNc2nccc(-c3c(-c4cccc(N)c4)nc4sccn34)n2)cc1` is 112% (inactive); for `COc1ccc(-c2[nH]c3ccc(OC)cc3c2/C=C(\C#N)S(=O)(=O)c2ccccc2)cc1` it is 8.54% (active).
The result for `COC(=O)c1nc(-c2ccccc2)oc1S(=O)(=O)NCC(c1ccc(Cl)cc1)N1CCCCC1` (stereo unspecified) reads 17.5% (inactive); that for `C1CCc2onc(-c3noc4c3CCCCC4)c2CC1`, 102% (inactive).
The figure for `COc1ccc(N2CCN(c3nc(-c4cc(OC)c(OC)c(OC)c4)nc4ccccc34)CC2)cc1` is 44.4% (inactive).
For the compound `CNCCCNc1nc2ccccc2c2c(=O)c3cc(Cl)ccc3sc12`, the growth was -55.2% (active).
The figure for `CCOc1cc(C(C)(C)C)ccc1C1=N[C@H](c2ccc(Cl)cc2)[C@H](c2ccc(Cl)cc2)N1C(=O)N1CCN(CC#Cc2cccc3c2CN([C@@H]2CCC(=O)NC2=O)C3=O)CC1` is -20.9% (active).
With `O=C(Nc1ccc(/C=C2\SC(=O)N(Cc3ccc(OC(F)(F)F)cc3)C2=O)cc1)c1ccc(Cl)c([N+](=O)[O-])c1`, the growth was 71.3% (inactive).
On to `CSc1nnc(-c2cc3c([nH]c4ccccc43)c(-c3cccc(O)c3)n2)n1-c1ccc(C)cc1`, for which the growth was -16.1% (active).
The figure for `Cc1ccccc1Nc1cc(O)c2c(=O)cc(-c3ccccc3)oc2c1` is 8.58% (active); for `O=C(/C=C\c1cc(Br)ccc1O)/C=C/c1cc(Br)ccc1O` it is -3.03% (active); for `CC(=O)c1ccc2c(c1)CCc1ccccc1-2` it is 126% (inactive).
The figure for `Clc1cccc(Cl)c1C(Nc1nc2ccccc2s1)Nc1nc2ccccc2s1` is 105% (inactive).
The result for `N[C@H](CS)C(=O)O` reads 109% (inactive); that for `COc1cnc2c(c1)C(=O)c1c-2n(CCCn2ccnc2)c(=O)c2cc(F)ccc12`, -44.5% (active).
With `CCC(C)(c1cc(C(C)(C)C)c(O)c(C(C)(C)C)c1)c1cc(C(C)(C)C)c(O)c(C(C)(C)C)c1`, the growth was 99.3% (inactive).
The result for `C=CCOC(=O)C1=C(C)N(CC)C(=O)N(CC)C1c1c(Cl)n(C)c2ccccc12` (stereo unspecified) reads 96.9% (inactive).
The result for `O=C(CSc1nnc(-c2ccc(Cl)c(Cl)c2)n1-c1ccccc1)Nc1ccc(C(=O)/C=C/c2ccc(Cl)cc2)cc1` reads 81.8% (inactive); that for `COc1cccc(Nc2nc(SC)nc(-c3cccc([N+](=O)[O-])c3)c2C#N)c1`, 112% (inactive).
Regarding `COc1ccc(C(C)=O)cc1N1C(=O)C2C(C1=O)C1(c3ccccc3)C(=O)C2(c2ccccc2)C(c2ccc(C)cc2)=C1c1ccc(C)cc1` (stereo unspecified), the growth is 17.1% (inactive).
The result for `O=P(O)(c1ccccc1)c1ccccc1I` reads 117% (inactive); that for `CCOC(=O)C1OC1c1ccccc1` (stereo unspecified), 97% (inactive); that for `CC1CC=CCC1C1OCC(C)(C)CO1` (stereo unspecified), 91.8% (inactive).
The figure for `CC(=O)C(C(C)=O)C(c1ccccc1)C(C(C)=O)C(C)=O` is 98.5% (inactive).

For the origin of these results see PubChem BioAssay (NCI).
